Test results taken from PubChem BioAssay (NCATS).
Values joined by “and” are separate entries in the source; they are usually repeats but may differ in a detail not shown here. Equal values may be shown once. Inconclusive results are not listed. Active and inactive are the calls of the source. The call rests on the fitted dose curve; in most records, active means well fitted inhibition curve with a large enough effect; inconclusive means small, poorly fitted or top-dose-only effect; inactive means flat fitted curve, though single readings scatter.

What was measured:
GB4 = experiment: qHTS profiling for inhibitors of Plasmodium falciparum proliferation (AID 504749); further: potency means the concentration at half of the fitted maximal effect; details: P. falciparum in erythrocytes, SYBR Green DNA, 72 h; series mostly up to 28.7 µM
Summary of the method: (§1)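 Quantitative HTS: compounds pinned into medium, infected erythrocytes added (0.3% parasitemia, 2.5% hematocrit), 72 h culture at 37 C under 5% CO2. Saponin/Triton lysis with SYBR Green I, overnight RT, then fluorescence read.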

HB3 = experiment: as above; details: P. falciparum in erythrocytes, SYBR Green DNA, 72 h; series mostly up to 28.7 µM
Summary of the method: as §1

ICS = experiment: as above; details: P. falciparum in erythrocytes, SYBR Green DNA, 72 h; series mostly up to 28.7 µM
Summary of the method: as §1

JCK = experiment: as above; details: P. falciparum in erythrocytes, SYBR Green DNA, 72 h; series mostly up to 28.7 µM
Summary of the method: as §1

N140 = experiment: as above; details: P. falciparum in erythrocytes, SYBR Green DNA, 72 h; series mostly up to 28.7 µM
Summary of the method: as §1

P93_24 = experiment: as above; details: P. falciparum in erythrocytes, SYBR Green DNA, 72 h; series mostly up to 28.7 µM
Summary of the method: as §1

PAD = experiment: as above; details: P. falciparum in erythrocytes, SYBR Green DNA, 72 h; series mostly up to 28.7 µM
Summary of the method: as §1

PC15 = experiment: as above; details: P. falciparum in erythrocytes, SYBR Green DNA, 72 h; series mostly up to 28.7 µM
Summary of the method: as §1

PC26 = experiment: as above; details: P. falciparum in erythrocytes, SYBR Green DNA, 72 h; series mostly up to 28.7 µM
Summary of the method: as §1

PC49 = experiment: as above; details: P. falciparum in erythrocytes, SYBR Green DNA, 72 h; series mostly up to 28.7 µM
Summary of the method: as §1

SC27B = experiment: as above; details: P. falciparum in erythrocytes, SYBR Green DNA, 72 h; series mostly up to 28.7 µM
Summary of the method: as §1

TAB109 = experiment: as above; details: P. falciparum in erythrocytes, SYBR Green DNA, 72 h; series mostly up to 28.7 µM
Summary of the method: as §1

TAB113 = experiment: as above; details: P. falciparum in erythrocytes, SYBR Green DNA, 72 h; series mostly up to 28.7 µM
Summary of the method: as §1

TAB165 = experiment: as above; details: P. falciparum in erythrocytes, SYBR Green DNA, 72 h; series mostly up to 28.7 µM
Summary of the method: as §1

W2 = experiment: as above; details: P. falciparum in erythrocytes, SYBR Green DNA, 72 h; series mostly up to 28.7 µM
Summary of the method: as §1

KB-3-1 = experiment: Cytotoxic Profiling of Annotated Libraries Using Quantitative High-Throughput Screening (AID 1296008); details: Five cell lines viability, CellTiter-Glo ATP luminescence, 48-72 h; max response: hits give low values; on max response: on the % scale 0 is the no-effect control and ±100 the full control effect
Summary of the method: (§2)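 Compounds were pin-transferred onto cells and incubated 48 or 72 hr at 37 degree Celsius, 95% humidity. CellTiter-Glo was added, plates sat 10 min at room temperature, then ATP-coupled luminescence was imaged as the viability read-out.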

P94_40 = experiment: qHTS profiling for inhibitors of Plasmodium falciparum proliferation (AID 504749); further: potency means the concentration at half of the fitted maximal effect; details: P. falciparum in erythrocytes, SYBR Green DNA, 72 h; series mostly up to 28.7 µM
Summary of the method: as §1

HaCat = experiment: Cytotoxic Profiling of Annotated Libraries Using Quantitative High-Throughput Screening (AID 1296008); details: Five cell lines viability, CellTiter-Glo ATP luminescence, 48-72 h; max response: hits give low values; on max response: on the % scale 0 is the no-effect control and ±100 the full control effect
Summary of the method: as §2
Further: nearly all actives have a fitted effect of over 60% in size.

N=c1ccn2c(n1)O[C@H]1[C@H](O)[C@@H](CO)O[C@H]12
inactive: Potency (GB4) | Potency (HB3) | Potency (ICS) | Potency (JCK) | Potency (N140) | Potency (P93_24) | Potency (PAD) | Potency (PC15) | Potency (PC26) | Potency (PC49) | Potency (SC27B) | Potency (TAB109) | Potency (TAB113) | Potency (TAB165) | Potency (W2) | max response (KB-3-1) 33.6%

COc1cc(/C=C/C(=O)CC(=O)/C=C/c2ccc(O)c(OC)c2)ccc1O
active: Potency (GB4) 12 µM | Potency (PC26) 9.53 µM | Potency (W2) 6.75 µM
inactive: Potency (JCK) | Potency (PC49) | max response (KB-3-1) 44.3%

CN1[C@@H](CC(=O)c2ccccc2)CCC[C@H]1C[C@H](O)c1ccccc1
inactive: Potency (HB3) | max response (KB-3-1) -11.5%
active: Potency (GB4) 10.7 µM | Potency (ICS) 11.2 µM | Potency (N140) 17.8 µM | Potency (P94_40) 11.2 µM | Potency (PC49) 7.08 µM | Potency (TAB165) 14.1 µM | Potency (W2) 5.36 µM

CO/N=C(\C(=O)N[C@@H]1C(=O)N2C(C(=O)O)=C(COC(C)=O)CS[C@H]12)c1csc(N)n1 (stereo in doubt)
inactive: max response (KB-3-1) -7.91%

C[S+](CC[C@H](N)C(=O)O)C[C@H]1O[C@@H](n2cnc3c(N)ncnc32)[C@H](O)[C@@H]1O (stereo partly drawn)
active: Potency (N140) 1 µM
inactive: Potency (GB4) | Potency (HB3) | Potency (ICS) | Potency (JCK) | Potency (PC15) | Potency (PC26) | Potency (PC49) | Potency (SC27B) | Potency (W2) | max response (KB-3-1) 16.4% and -2.48%

CC(C)Cc1ccc([C@H](C)C(=O)O)cc1
inactive: max response (KB-3-1) -10.1%

Cc1[nH]cnc1CN1CCc2c(c3ccccc3n2C)C1=O
inactive: Potency (GB4) | Potency (HB3) | Potency (ICS) | Potency (JCK) | Potency (N140) | Potency (P93_24) | Potency (P94_40) | Potency (PAD) | Potency (PC15) | Potency (PC26) | Potency (PC49) | Potency (SC27B) | Potency (TAB109) | Potency (TAB113) | Potency (TAB165) | Potency (W2)

O=C(O)/C=C/C(O)c1ccc(Cl)cc1 (stereo not drawn)
inactive: Potency (GB4) | Potency (HB3) | Potency (ICS) | Potency (JCK) | Potency (N140) | Potency (P93_24) | Potency (P94_40) | Potency (PAD) | Potency (PC15) | Potency (PC26) | Potency (PC49) | Potency (SC27B) | Potency (TAB109) | Potency (TAB113) | Potency (TAB165) | Potency (W2) | max response (KB-3-1) -6.79%

CN(C)[C@@H]1C(=O)C(C(=O)NCN2CCCC2)=C(O)[C@@]2(O)C(=O)C3=C(O)c4c(O)cccc4[C@@](C)(O)C3C[C@@H]12 (stereo partly drawn)
inactive: max response (HaCat) -12.7% | max response (KB-3-1) 3.68% and -3.42%

NS(=O)(=O)c1ccc(-n2nc(C(F)(F)F)cc2-c2ccc(Cl)cc2)cc1
inactive: outcome (HaCat) | max response (KB-3-1) -3.63%

COC(=O)C1=C(C)NC(C)=C(C(=O)OCC(C)C)C1c1ccccc1[N+](=O)[O-] (stereo not drawn)
inactive: max response (HaCat) 0.281%
active: Potency (GB4) 12 µM | Potency (ICS) 3.55 µM | Potency (P93_24) 10 µM | Potency (TAB109) 8.91 µM | Potency (TAB165) 10 µM | Potency (W2) 6.01 µM
